Screening results deposited in PubChem BioAssay by National Center for Advancing Translational Sciences (NCATS).
CCT modulator: cytosolic chaperonin activity modulation | 0.3% of 360,000 active | purified chaperonin ATPase assay, HTRF ADP detection, 30 min | AID 651819 | activity change, % (no concentration beside the values), hits read low; in the data active = activity change below about -30%; also: % is scaled to controls: 0 for no effect and ±100 for the full control effect
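ATPase activity: ADP formed was measured by HTRF Transcreener (665/615 nm ratio) after 30 min at 37 deg C with 10 uM ATP. Compounds screened at one 76 uM concentration against 40 or 20 nM TRiC in Tris pH 7.4/KCl/MgCl2/DTT buffer.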
FUS yeast rescue: FUS proteinopathy suppression in yeast; S. cerevisiae FUS-expressing, growth rescue, OD600, 24 h; Potency, µM (highest dose often 76.6 µM), usual class: activators; 0.24% of 390,000 active;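 also: potency is read from the fitted curve at half-maximal effect; plate controls were DMSO vehicle for no effect and reference control for full effect; nearly all actives have a fitted effect of over 55% in size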
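Steps: raffinose overnight preculture; dilution to OD 0.005 in 2% galactose minimal medium; compound addition (concentration series); 24hr at 30C, 99% humidity; absorbance read at 600 nm.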
MmCpn inh: blocks the Methanococcus maripaludis chaperonin Mm-Cpn; Potency, µM (highest dose often 76.9 µM), without a hit: at the highest dose activity, negative = inhibition, actives largely listed as inhibitors; 0.031% of 330,000 active; purified Mm-Cpn ATPase, ADP Transcreener TR-FRET; AID 504842; also: potency is read from the fitted curve at half-maximal effect; % is scaled to controls: 0 for no effect and ±100 for the full control effect; nearly all actives have a fitted effect of over 80% in size
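Quantitative HTS used 25 nM Mm-CPN and 10 uM ATP in magnesium/KCl Tris buffer, pH 7.4, with 1 mM DTT. Hydrolysis ran 30 min at 37°C; ADP was read by HTRF.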
TDP43 rescue: rescues yeast growth from TDP-43 toxicity; TDP-43 expressing yeast growth rescue, BacTiter-Glo, 24 h; Potency, µM (highest dose often 46.1 µM), for inactives: at the top dose growth rescue (activation), usual class: activators; 1.8% of 410,000 active; also: potency is read from the fitted curve at half-maximal effect; % of control where 0% means no effect; nearly all actives have a fitted effect of over 50% in size
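Readout is BacTiter-Glo luminescence of cell growth, so inhibitors register as activators. TDP-43-expressing yeast at OD600=0.02 in galactose medium, after raffinose pregrowth to mid-log, were incubated with compound for 24 hr at 30 deg C.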
Abeta yeast res: compounds reversing amyloid beta toxicity in yeast. yeast expressing A-beta42, growth rescue, OD600, 48 h; response scale: 0% DMSO, 100% iron-clioquinol control. Potency, µM (series often up to 46.1 µM), hits mostly activators. 0.063% of 410,000 active. AID 1347071; also: potency is read from the fitted curve at half-maximal effect; nearly all actives have a fitted effect of over 55% in size
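Growth rescue measured by 600 nm absorbance after 48 h yeast culture at 30 C with compound. Values normalized between DMSO and an equimolar ferric chloride plus clioquinol control.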
aSyn rescue: rescues yeast growth from alpha-synuclein toxicity; Yeast expressing alpha-synuclein, growth rescue, BacTiter-Glo, 24 h; Potency, µM (titrated, usually from 46.1 µM), without a hit: top-dose growth rescue (activation), usual class: activators; AID 652106; 0.14% of 370,000 active; also: potency is read from the fitted curve at half-maximal effect; % of control where 0% means no effect; nearly all actives have a fitted effect of over 65% in size
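Screening used galactose-induced yeast with toxic alpha-synuclein levels, exposed to compound for 24 hr at 30 deg C. Cell growth, read with BacTiter-Glo luminescence, gave the measured signal.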
Numbers without * were called inactive; i = inactive; ? = inconclusive; · = not tested or not shown; [ ] = remark or other dose. Compounds with a hit are over-represented: about 2.3% of the library has one in this group of screens. Unless noted, calls follow the shape of the dose curve; as a rule, active = well fitted curve in the direction sought with a large enough effect; inconclusive = small, poorly fitted or top-dose-only effect, or another doubt; inactive = no such curve, though single readings can be large; an effect the other way counts as inactive or inconclusive.

SMILES	CCT modulator	FUS yeast rescue	MmCpn inh	TDP43 rescue	Abeta yeast res	aSyn rescue
COC(=O)c1sc(-c2ccc(Cl)cc2)cc1N	-40.1*	i	-15.9%	?	i	1.9%
CNC(=O)COC(=O)/C=C/c1nc2ccccc2s1	1.7	i	-4.3%	15.8µM*	i	7.4%
Nc1nc(-c2cccs2)c(-c2cccs2)s1	-0.7	i	-2.4%	15.8µM*	i	-10.9%
CN(C)S(=O)(=O)Oc1ccc(C(=O)Nc2cccc(Cl)c2)cc1	-7.4	i	-0.4%	-10.8%	i	-4.4%
C(=Nc1ccc(/C=C/c2ccnc3ccccc23)cc1)c1cccs1	·	·	·	·	·	-4.0%
Cc1cc(Cl)ccc1OCC(=O)N1CCC(c2nc3ccccc3o2)CC1	·	?	·	?	i	·
O=C(c1ccc2c(c1)N(Cc1ccc(Cl)cc1)C(=O)c1ccccc1S2(=O)=O)N1CCc2ccccc21	·	7.94µM*	·	0.0%	i	·
Cc1ccc(-n2ncc3c(NCCc4ccccc4)ncnc32)cc1C	·	i	·	?	i	·
O=c1[nH][nH]c2c1[C@H](c1ccccc1)O[C@H](C1CCCCC1)C2	0.7	?	·	35.5µM*	i	4.7%
CC1C(=O)N(Cc2cn(Cc3ccco3)nn2)CCS(=O)(=O)N1Cc1ccc(-c2ccc(Cl)cc2)cc1 (configuration not stated)	-0.3	?	·	35.5µM*	i	3.0%
O=C(/C=C/c1ccco1)N1CCN(c2ncccn2)CC1	-1.0	i	0.3%	9.5%	i	-1.7%
CC1(C(=O)Nc2ccccc2F)CCN1C(=O)Cc1cc(F)ccc1F (configuration not stated)	0.2	i	·	7.08µM*	i	6.7%
COc1cc(/C=C/C(=O)c2ccccc2O)cc(OC)c1OC	-1.7	i	-3.9%	15.8µM*	i	13.2%
Nc1cc(N2CCOCC2)c(Cl)cc1[N+](=O)[O-]	-1.0	i	1.9%	20µM*	i	-0.5%
COc1ccc(C2NC(c3ccc4c(c3)OCO4)=CC(c3ccccc3O)N2)cc1OC (configuration not stated)	·	·	·	·	·	-7.5%
O=C(OCc1ccccc1Cl)c1cccnc1Cl	-3.2	i	1.4%	13.4%	i	0.4%
COc1ccc2[nH]c3c(c2c1)CCNC3(C)CCc1ccc(Cl)nc1 (configuration not stated)	-30.7*	i	-2.1%	-7.6%	i	-4.6%
COc1ccc(-c2oc3ccc(N4CCOCC4)cc3c2/C=C/c2ccc(OC)c(OC)c2)cc1	1.5	12.6µM*	-0.6%	11.1%	i	1.8%
COc1ccc2c(c1)CCCN2C(=O)C1CCCN(S(=O)(=O)c2cccs2)C1 (configuration not stated)	·	i	·	·	·	·
Cc1nn(-c2ccccc2)c2sc(C(=O)NCC3CCCO3)cc12 (configuration not stated)	·	i	·	·	·	·
O=C(NCCN1CCC(Cc2ccccc2)CC1)C1CCCN(S(=O)(=O)c2ccccc2[N+](=O)[O-])C1 (configuration not stated)	·	i	·	·	·	·
N#Cc1cnc(SCC(=O)c2ccccc2)nc1N	-1.2	i	-1.7%	21.0%	i	0.4%
CCN(CC)c1ccc(-c2nnc(SCC(=O)NCc3ccco3)n2C)cc1	·	·	·	·	·	0.8%
O=C(NC1CCN(Cc2ccccc2)CC1)c1ccccc1OCc1ccccc1	-1.6	i	1.2%	6.0%	i	2.8%
Cc1ccc(O)c(C(=O)CC(=O)c2cccc(F)c2)c1	-1.9	i	-15.4%	-49.1%	i	15.8µM*
SMILES	CCT modulator	FUS yeast rescue	MmCpn inh	TDP43 rescue	Abeta yeast res	aSyn rescue
Cc1ccccc1S(=O)(=O)NC(=O)C1(C)CCN1C(=O)CCc1cccs1 (configuration not stated)	-0.6	i	·	11.0%	i	6.1%
CCOC1=C2CN(S(=O)(=O)c3ccc(C)cc3)[C@H](c3cccc4ccccc34)C[C@H]2[C@H]2C(=O)N(c3ccccc3)C(=O)[C@H]2C1	0.8	i	·	18.6%	i	14.1µM*
CC1Cc2nc(SCC(=O)N3CCN(c4ccccc4)CC3)n(CCc3ccccc3)c(=O)c2S1 (configuration not stated)	0.7	14.1µM*	-1.7%	?	i	1.7%
C=CS(=O)(=O)c1c2cc(OC)ccc2nc2ccc(OC)cc12	-4.8	·	·	3.55µM*	i	-41.7%
CCOC(=O)CNC(=O)CSc1nc(-c2ccc(OC)cc2)ns1	-7.9	i	1.0%	25.1µM*	i	16.6%
C/C(=N\NC(=S)NCc1ccccc1)c1ccc2c(c1)OCCO2	-0.1	i	-1.4%	12.6µM*	i	-1.7%
COc1cc(C(=O)Oc2c(Sc3ccc(C)cc3)c(C)nn2-c2ccccc2)cc(OC)c1OC	·	i	·	22.4µM*	i	·
CC(C)(C)c1ccc(S(=O)(=O)NC(=O)C2(C)CCN2C(=O)c2cccc3ccccc23)cc1 (configuration not stated)	0.9	i	·	20µM*	i	-6.4%
Clc1cccc(N2CCN(CCCN3CCN(c4ccccc4)CC3)CC2)c1	0.7	i	·	-12.4%	i	0.4%
CC(C)CN(CC(C)C)C(=O)c1ccc2c(c1)NC(=O)C(C)(C)O2	·	i	·	·	·	·
Cc1ccccc1N=Nc1c(N)[nH]n(-c2ccccc2)c1=O	·	i	·	·	·	·
CCS(=O)(=O)c1ccc(O)c(Nc2cc(C)nc(SC)n2)c1	·	i	·	?	i	·
CCCc1ccc(C2=Nn3c(nnc3C(C)C)SC2)cc1	-0.6	?	2.7%	15.3%	i	-19.4%
NCc1cn(Cc2ccccc2)nc1-c1ccccc1	·	·	·	·	·	8.2%
COc1cc(OC)cc(-c2csc(N3CCC(C(N)=O)CC3)n2)c1	·	i	·	·	·	·
Cc1cc(C(=O)OCCN2C(=O)c3ccccc3C2=O)c2ccccc2n1	0.4	15.8µM*	-13.4%	?	i	?
CCOC(=O)C1=CCN(S(=O)(=O)c2ccc(F)cc2)C1c1ccc(Br)cc1 (configuration not stated)	1.0	i	·	35.5µM*	i	23.8%
O=c1c2c3c(sc2nc(NCCO)n1CCc1ccccc1)CCCCC3	-2.8	?	-13.7%	14.1µM*	i	-11.6%
N#Cc1ccc(NC2c3ccccc3CC2O)cc1 (configuration not stated)	-2.5	·	·	15.4%	i	11.1%
CCCC[C@H]1C2CC(OC(=O)Nc3ccc(Cl)cc3)C(C2)[C@H]2CCCCN21 (some centres not stated)	·	i	·	·	·	·
C=C(C)CNC(=S)N/N=C/C1=CCC2CC1C2(C)C (configuration not stated)	-2.3	·	-0.8%	17.8µM*	i	-12.6%
CCCCNC(=O)C1CCCN1C(=O)Nc1cccc(C)c1 (configuration not stated)	·	i	·	·	·	·
